Reference: PubChem BioAssay AID504332 (National Center for Advancing Translational Sciences (NCATS), 2011)
Hit rate of the full screen: of about 350,000 compounds, about 31,000 (8.9%) were called active. Another 15% or so got no clear call; they are omitted. The entries come from a sample that favours actives as a whole. Unmarked numbers belong to inactive results. The call rests on the fitted dose curve; in most records, active means well fitted inhibition curve with a large enough effect; inconclusive means small, poorly fitted or top-dose-only effect; inactive means no such curve, though single readings can be large or run the other way.

target: Histone-lysine N-methyltransferase EHMT2 (Homo sapiens) (UniProt Q96KQ7); assay: qHTS Assay for Inhibitors of Histone Lysine Methyltransferase G9a; settings: G9a H3K9 monomethylation, AlphaScreen, 2 h; series mostly up to 59 µM; activity, negative = inhibition: at the top concentration; further: nearly all actives have a fitted effect of over 75% in size
Summary of the method: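 G9a (20 nM) was preincubated 15 min with compound, then reacted 2 h at room temperature with 500 nM biotin-H3K9 peptide and 20 µM SAM. Monomethyl-H3K9 detected by AlphaScreen using anti-H3K9me1 antibody.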
On the % scale 0 is the no-effect control and ±100 the full control effect; potency means the concentration at half of the fitted maximal effect.

Sequence of Histone-lysine N-methyltransferase EHMT2 (Homo sapiens) (Q96KQ7 913-1193 limits assumed): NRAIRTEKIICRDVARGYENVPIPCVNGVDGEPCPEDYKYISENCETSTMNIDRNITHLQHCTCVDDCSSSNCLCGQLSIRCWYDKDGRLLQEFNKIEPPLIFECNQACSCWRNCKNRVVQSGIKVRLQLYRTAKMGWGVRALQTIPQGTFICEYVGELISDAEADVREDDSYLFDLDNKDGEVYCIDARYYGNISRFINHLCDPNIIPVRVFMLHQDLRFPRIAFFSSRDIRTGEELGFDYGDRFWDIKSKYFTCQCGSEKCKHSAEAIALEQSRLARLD

| Structure (SMILES) | activity, negative = inhibition | Potency |
| --- | --- | --- |
| CCOC(=O)c1cc2c(=O)n3ccccc3nc2n(Cc2ccco2)c1=NC(=O)c1ccc(F)cc1 | 9.03% (inactive) | – |
| Nc1c(N(Cc2ccco2)C(=O)c2cccc(F)c2)c(=O)[nH]c(=O)n1Cc1ccccc1 | -3.15% [at 12.7 µM] (inactive) | – |
| CC(=O)Nc1ccc(NC(=O)CSc2nnc(COc3ccccc3C)n2CC2CCCO2)cc1 (centres undefined) | 7.69% [at 102 µM] | – |
| CN(CC(=O)Nc1ccc(OC(F)(F)F)cc1)C(=O)C1CCC1 | -37% [at 12.7 µM] | – |
| Brc1ccccc1C1N=C(c2ccccc2)NO1 (centres undefined) | – | 50.1 µM (active) |
| COc1cccc(N2CCN(C(=O)CCCCCn3c(=O)[nH]c4ccccc4c3=O)CC2)c1 | 3.2% (inactive) | – |
| Brc1ccc(CN2CC[C@H]3C=CCc4cccc(c43)C2)cc1 | 12.2% [at 2.33 µM] (inactive) | – |
| O=C(NCCC1CCCCN1S(=O)(=O)c1cccs1)C(=O)Nc1ccc(F)cc1F (centres undefined) | -3.33% [at 0.501 µM] (inactive) | – |
| Cc1cc(C)c(C(=O)CSc2nc(C)cc(=O)[nH]2)c(C)c1 | – | 31.6 µM (active) |
| Cc1nn(CC(=O)O)c(=O)c2cc3cc(F)ccc3n12 | 38.6% (inactive) | – |
| CCC(=O)N1CCc2cc(S(=O)(=O)NCCC(=O)Nc3cccc(C)c3C)ccc21 | -36.9% (inactive) | – |
| CCOC(=O)c1c(C)n(S(=O)(=O)c2ccc(C)cc2C)c2ccc(NS(=O)(=O)c3ccc(C)cc3C)cc12 | -48.6% (inactive) | – |
| CN(C)S(=O)(=O)N1CCC(Oc2cccc(C(=O)NCCCC3CCCC3)c2)CC1 | 69.6% [at 102 µM] (inactive) | – |
| Cc1cc(C)c(NC(=O)CCc2c(C)nc3c(c(C)nn3C(C)(C)C)c2C)c(C)c1 | -0.258% (inactive) | – |
| COc1c(Cl)cc(C(=O)N(Cc2ccccc2F)C2CCS(=O)(=O)C2)cc1Cl (centres undefined) | 4.3% (inactive) | – |
| COc1ccc(-c2cc(C(=O)NC(Cc3c[nH]c4ccccc34)C(=O)O)c(C)o2)cc1OC (centres undefined) | – | 10 µM (active) |
| COCCNC(=S)N(CCc1c(C)[nH]c2ccc(C)cc12)Cc1cccnc1 | – | 70.8 µM (active) |
| CCOC(=O)Cc1csc(SCC(=O)Nc2ccc(C)cc2F)n1 | 25.5% [at 102 µM] | – |
| Cc1nn(-c2ccccn2)c2c1C(c1ccncc1)C1=C(CC(C)(C)CC1=O)N2 (centres undefined) | -38.3% (inactive) | – |
| COc1ccc(NS(=O)(=O)c2ccc(C)c(C(=O)NNC(=O)c3csc(N4CCOCC4)n3)c2)cc1 | 2.43% [at 102 µM] | – |
| COc1ccc2[nH]c(C(=O)N/N=C/c3cc(OC)c(OC)c(OC)c3)cc2c1 | 10.8% [at 102 µM] (inactive) | – |
| CCCn1c2ccccc2c2cnn(CC(=O)N3CCCC(C(=O)OCC)C3)c(=O)c21 (centres undefined) | -2.52% (inactive) | – |
| Brc1ccc(CSc2ccc(-c3ccco3)nn2)cc1 | -9.49% [at 102 µM] (inactive) | – |
| COc1cccc(CNS(=O)(=O)c2ccc3c(c2)CC(C)N3C(C)=O)c1 (centres undefined) | 3.98% [at 102 µM] | – |
| CN1CCN(c2ccc([N+](=O)[O-])c(Sc3nc4ccccc4[nH]3)c2)CC1 | – | 10 µM (active) |

| Structure (SMILES) | activity, negative = inhibition | Potency |
| --- | --- | --- |
| Cc1cccc(CC(=O)Nc2cccc(-c3cn4cccnc4n3)c2)c1 | 0.135% (inactive) | – |
| CCCCN1CC(c2nc3ccccc3n2CCCCOc2ccc(C)cc2C)CC1=O (centres undefined) | -41.5% (inactive) | – |
| CCC(=O)Nc1cccc(C(=O)OCc2cc(=O)n3nc(CC)sc3n2)c1 | -1.91% [at 12.7 µM] | – |
| COc1ccc(S(=O)(=O)N2CCN(C(C)C(=O)Nc3ccc(C(C)C)cc3)CC2)cc1 (centres undefined) | -8.74% (inactive) | – |
| COc1ccccc1N1CCN(C(=O)c2ccc(S(=O)(=O)N3CCCCC3)cc2)CC1 | -28.9% [at 12.7 µM] (inactive) | – |
| CCOC(=O)N1CCN(CC(=O)n2c(C)c(C)c3ccccc32)CC1 | – | 12.6 µM (active) |
| CN(CC(=O)Nc1cccc(F)c1)CC(=O)Nc1cccc([N+](=O)[O-])c1 | -15.7% (inactive) | – |
| CN(C)CCCn1c(-c2ccc(Cl)cc2)csc1=Nc1ccccc1 | – | 12.6 µM (active) |
| Cc1onc(-c2ccccc2)c1C(=O)NNC(=S)NC(=O)c1ccc(F)cc1 | – | 31.6 µM (active) |
| CCCCCN(C(=O)CCC(=O)OCC(=O)NC1CCC(C)CC1)c1c(N)n(CCCC)c(=O)[nH]c1=O (centres undefined) | 6.8% [at 0.501 µM] (inactive) | – |
| CCC(Sc1nnc(-c2ccc(OC)cc2)c(-c2ccc(OC)cc2)n1)C(=O)NC1CCCCC1 (centres undefined) | 6.11% (inactive) | – |
| Cc1ccc(S(=O)(=O)N(CC(=O)NCc2ccco2)c2ccccc2C)cc1 | -17.8% [at 102 µM] (inactive) | – |
| Nc1cc(N)nc(SCC(=O)Nc2cccc(S(=O)(=O)N3CCCCC3)c2)n1 | -10.4% (inactive) | – |
| COc1cc(NS(=O)(=O)c2ccc(NC(C)=O)cc2)cc(OC)c1 | -9.27% (inactive) | – |
| CCC(=O)Nc1c(C(=O)N2CCN(c3ccc(F)cc3)CC2)oc2ccccc12 | 2.14% (inactive) | – |
| CCc1ccc(N(CC)C(=O)CCn2cnc3onc(-c4ccc(F)cc4)c3c2=O)cc1 | -23.9% (inactive) | – |
| COc1cc(NC(=O)c2nn(-c3ccc(C)cc3)c(=O)c3c2c2ccccc2n3C)cc(OC)c1OC | 7.8% (inactive) | – |
| O=C(COc1ccc(Cl)cc1)Nc1ccccc1OCc1cc(=O)n2ccccc2n1 | 7.45% (inactive) | – |
| COc1cccc(-n2cc(C(=O)O)c3ccccc3c2=O)c1 | -46.3% [at 102 µM] (inactive) | – |
| CNC(=S)Nc1ccc([N+](=O)[O-])cc1 | – | 56.2 µM (active) |
| O=C(/C=C/c1c(Cl)cccc1Cl)NCc1ccccc1 | 21.8% [at 102 µM] (inactive) | – |
| COc1ccc(S(=O)(=O)N2CCCCC2)cc1C(=O)NC1CCS(=O)(=O)C1 (centres undefined) | -6.27% (inactive) | – |
| CCCCn1c(N)c(N(CCOC)C(=O)c2cccc(S(=O)(=O)N3CCCCC3)c2)c(=O)[nH]c1=O | – | 50.1 µM (active) |
| CCOc1ccc(C(C)NC(=O)CN2C(=O)NC3(CCCCC3)C2=O)cc1OCC (centres undefined) | -0.826% (inactive) | – |
